Screening data as filed in PubChem BioAssay.
A selection: hits, their analogues and other compounds. The true share with any hit is near 5.2%.
Vif imaging – inhibitors of HIV Vif. HEK293T cells, Vif self-association by quenched fluorescence, imaging, 24 h. inhibition, % at 7.49 µM. 0.35% of 340,000 active. AID 602346; in the data active = inhibition above about 50%, passing the limit was not always enough; inconclusive = no clear call, values can overlap the other calls; inactive = below about 31%
NR3A LBD binder – NR3A (human) ligand-binding domain modulation | NR3A LBD differential scanning fluorimetry, Tm shift; 0% = protein alone, 100% = glycine-bound protein | Tm shift relative to glycine control, % at 25 µM | 2.5% of 340,000 active;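 active = melting temperature shift of at least 10% of the positive control shift, at one fixed dose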
SKN-1 inh – C. elegans SKN-1 inhibition; C. elegans VP596 Pgst-4::GFP/RFP ratio, acrylamide-induced, 24 h; inhibition, % at 21.8 µM; 0.49% of 360,000 active;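 active = interference check ratio from 0.5 to 1.5 plus GFP to RFP signal ratio inhibition reaching or exceeding a fixed threshold, cut at about 30% in these data, passing the limit was not always enough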
NadD inh – inhibitors of Staphylococcus aureus NadD | purified NadD enzyme, colorimetric absorbance read-out | inhibition, % at 20 µM | 0.78% of 360,000 active; in the data active = inhibition above about 26%
SMARCA2 activ – increases SMARCA2 function in MMTV reporter cells; MG213 cells, MMTV-luciferase reporter, dexamethasone, overnight; activation, % at 9.1 µM; 1% of 370,000 active; in the data active = activation above about 7.8%
esBAF inh – blocks esBAF chromatin remodeling in mouse ES cells; Bmi1-luciferase knock-in reporter, 24 h; 100% = twice the neutral-well signal; reporter increase, % at 12.5 µM; 2% of 350,000 active; AID 602393; in the data active = activation above about 40%; inconclusive = no clear call, values can overlap the other calls;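 also: a rise in the Bmi1 reporter signal indicates esBAF inhibition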
SMARCA2 act conf – confirmation of SMARCA2 (BRM) function activators; shares compounds with SMARCA2 activ; MG213 cells, MMTV-luciferase with dexamethasone, luminescence, overnight; MG213 cells expressing E1A, Rb sequestered; DMSO wells 0%, reference activator 100%; activation, % at 9.1 µM; 30% of 3,500 active; AID 652260;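 active = activation above its plate's cutoff, the mean activation of tested wells plus 3 SD, cut at about 7.9% in these data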
GAL4-VP16 Luc – activates GAL4-VP16 luciferase, flagging SMARCA2 activator hits; 41% of 3,500 active; activation, % at 9.1 µM; shares compounds with SMARCA2 activ; HEK293 GAL4-VP16 pG5luc reporter, luciferase luminescence; scaled: DMSO wells 0%, SAHA wells 100%;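 active = activation above the solvent-only control well mean plus 3 SD, averaged across control plates, cut at about 5.2% in these data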
Each line names hits and unclear results; the compound was inactive in the other large screens (follow-up assays come after a bar, where shown).

CC(C)C#Cc1ccc([C@@H]2[C@H]3CN(C(=O)c4ccc(F)cc4)CCCCN3[C@H]2CO)cc1	none (no result: Vif imaging, NR3A LBD binder, SKN-1 inh, NadD inh, SMARCA2 activ)
O=C(NN1CCOCC1)c1ccc(Cl)c([N+](=O)[O-])c1	SMARCA2 activ 10.3 (no result: Vif imaging) | SMARCA2 act conf inactive | GAL4-VP16 Luc inactive
O=c1c(-c2ccc(F)cc2)coc2cc(O)ccc12	SMARCA2 activ 12 | SMARCA2 act conf inactive | GAL4-VP16 Luc 11
CN1C(=O)c2cc(NC(=O)c3cccs3)ccc2OC[C@@H]2O[C@@H](CC(=O)O)CC[C@H]21	none (no result: Vif imaging, NR3A LBD binder, SKN-1 inh, NadD inh, SMARCA2 activ)
Cc1ccc(OCC(O)CN2CCN(Cc3ccc4c(c3)OCO4)CC2)c(C)c1 (centres undefined)	none
CNc1cncc(-c2ccc(F)cc2F)n1	SMARCA2 activ 10 (no result: NR3A LBD binder) | SMARCA2 act conf inactive | GAL4-VP16 Luc inactive
O=C(N/N=C/C(Br)=C/c1ccccc1)c1ccccc1F	SMARCA2 activ 13, esBAF inh 51 | SMARCA2 act conf 11 | GAL4-VP16 Luc 12
Cc1ccc(O)c(N=CC2=C(O)c3ccccc3C2=O)c1	SMARCA2 activ 8.4, esBAF inh 78 (no result: Vif imaging) | SMARCA2 act conf 19 | GAL4-VP16 Luc 14
C[C@@H]1CCCCO[C@H](CN(C)C(=O)c2ccccc2)[C@@H](C)CN([C@@H](C)CO)C(=O)c2cc(NS(=O)(=O)c3ccccc3)ccc2O1	none (no result: Vif imaging, NR3A LBD binder, SKN-1 inh, NadD inh, SMARCA2 activ)
COc1cccc(-c2nnc(SCc3cccnc3)o2)c1	SMARCA2 activ 10 | SMARCA2 act conf inactive | GAL4-VP16 Luc 6.6
O=C(COC(=O)CCS(=O)(=O)c1ccccc1)Nc1cc(S(=O)(=O)N2CCCCC2)ccc1Cl	SMARCA2 activ 8.8 | SMARCA2 act conf inactive | GAL4-VP16 Luc inactive
COCC(=O)N(C[C@@H]1N[C@@H](CO)[C@@H]1c1ccc(-c2ccccc2)cc1)C(C)C	none (no result: Vif imaging, NR3A LBD binder, SKN-1 inh, NadD inh, SMARCA2 activ)
C/C(=N\Nc1ccc(C(=O)O)cc1)c1ccc(Br)cc1	none
COc1ccc(OC)c(-c2nnc3n2N=C(c2ccc(OC)c(OC)c2)CS3)c1	SMARCA2 activ 11.6 (no result: Vif imaging) | SMARCA2 act conf 33.5 | GAL4-VP16 Luc 16.6
COc1ccc(CCNC(=O)C(=O)NCC2OCCN2C(=O)c2ccc(Cl)cc2)cc1OC (centres undefined)	SMARCA2 activ 9.5 (no result: Vif imaging, esBAF inh) | SMARCA2 act conf inactive | GAL4-VP16 Luc inactive
COC(=O)N/N=C/c1ccc(-c2cccc(Cl)c2)o1	none (no result: esBAF inh)
O=C(COC(=O)c1ccccc1Br)NCCC1=CCCCC1	none
CO[C@H]1CN(C)C(=O)c2ccc(NC(=O)c3ccccc3F)cc2OC[C@@H](C)N(CC2CC2)C[C@@H]1C	none (no result: Vif imaging, NR3A LBD binder, SKN-1 inh, NadD inh, SMARCA2 activ)
Cc1ccccc1NC(=O)/C(C#N)=C/c1ccc[nH]1	SMARCA2 activ 9.5 | SMARCA2 act conf inactive | GAL4-VP16 Luc 5.3
COc1ccc(-c2ccc(C(=O)C3CC3)cc2)cc1	SMARCA2 activ 10 | SMARCA2 act conf 8.2 | GAL4-VP16 Luc 15
COc1cccc(CNC(=O)COC(=O)c2nc(Cl)c(Cl)c(Cl)c2Cl)c1	SMARCA2 activ 17 | SMARCA2 act conf 26 | GAL4-VP16 Luc inactive
CCOc1cc(/C=C2/NC(=O)NC2=O)cc([N+](=O)[O-])c1O	none (no result: esBAF inh)
OC(CN1CCCCC1)Cn1c2ccccc2c2ccccc21 (centres undefined)	none (no result: Vif imaging)
C[C@@H]1CN([C@H](C)CO)C(=O)c2cc(C#Cc3cccnc3)cnc2O[C@@H]1CN(C)C(=O)CC1CC1	none (no result: Vif imaging, NR3A LBD binder, SKN-1 inh, NadD inh, SMARCA2 activ)
O=[N+]([O-])c1ccc(/C=N/N=C/c2ccc([N+](=O)[O-])o2)o1	Vif imaging 53, SMARCA2 activ 19 (no result: esBAF inh) | SMARCA2 act conf inactive | GAL4-VP16 Luc inactive
O=C(N/N=C/c1cccnc1)c1ccco1	SMARCA2 activ 10 (no result: esBAF inh) | SMARCA2 act conf inactive | GAL4-VP16 Luc inactive
CC(C)CC1Nc2ncnc(N3CCCCC3)c2N(Cc2ccccc2)C1=O (centres undefined)	none (no result: Vif imaging, SMARCA2 activ, esBAF inh)
CCN1CCN(CCCNC(=O)c2ccc(NC(=O)C3=CSCCO3)cc2)CC1	none
Nc1ccc2c(c1)C(=O)c1cc(N)c(Cl)cc1-2	SMARCA2 activ 11 | SMARCA2 act conf 11 | GAL4-VP16 Luc inactive
COc1ccc(CCOC(=O)c2ccc(NC(=O)CC#N)cc2)cc1	none
Cc1noc(C)c1NC(=O)Nc1ccc2c(c1)C(=O)N([C@@H](C)CO)C[C@@H](C)[C@H](CN(C)C(=O)c1ccccc1)OCCCC[C@H](C)O2	none (no result: Vif imaging, NR3A LBD binder, SKN-1 inh, NadD inh, SMARCA2 activ)
CO[C@H]1CN(C)C(=O)c2cc(NC(=O)c3cccc(Oc4ccccc4)c3)ccc2OC[C@@H](C)NC[C@@H]1C	none (no result: Vif imaging, NR3A LBD binder, SKN-1 inh, NadD inh, SMARCA2 activ)
CCOC(=O)CSc1nc2c(sc(=S)n2-c2ccccc2OC)c(=O)n1-c1ccccc1OC	none
CC(=O)Nc1ccc(N2CCN(C(=O)c3cccs3)CC2)cc1	none (no result: esBAF inh)
CCN(CC)c1ccc2cc(C(=O)c3cccs3)c(=O)oc2c1	SMARCA2 activ 8.3, esBAF inh 72.3 (no result: Vif imaging, NR3A LBD binder) | SMARCA2 act conf 9.5 | GAL4-VP16 Luc inactive
Cc1cccc2nc(-c3ccco3)c(Nc3ccc4c(c3)OCCO4)n12	SMARCA2 activ 10 | SMARCA2 act conf inactive | GAL4-VP16 Luc inactive
O=C(CSc1nnc2ccccn12)Nc1ccccc1Cl	none
Cc1ccc2nc(NC(=O)COC(=O)c3ccco3)sc2c1	SMARCA2 activ 9.8 (no result: esBAF inh) | SMARCA2 act conf inactive | GAL4-VP16 Luc inactive
COc1ccc(C2N=C(c3ccccc3)NO2)cc1OC (centres undefined)	SMARCA2 activ 8.6, esBAF inh 52 | SMARCA2 act conf 14 | GAL4-VP16 Luc 9.6
C[C@@H]1CN([C@H](C)CO)C(=O)c2cc(-c3ccc(C(=O)N(C)C)cc3)cnc2O[C@@H]1CN(C)C(=O)c1ccncc1	none (no result: Vif imaging, NR3A LBD binder, SKN-1 inh, NadD inh, SMARCA2 activ)
Cn1c(/C=C/c2ccc(Cl)cc2)nc2ccccc2c1=O	SMARCA2 activ 8.7, esBAF inh 69 | SMARCA2 act conf inactive | GAL4-VP16 Luc 6.1
C[C@@H]1CN([C@H](C)CO)C(=O)c2cc(NC(=O)Nc3ccc4c(c3)OCO4)ccc2O[C@@H](C)CCCCO[C@H]1CN(C)Cc1ccc(C(F)(F)F)cc1	none (no result: Vif imaging, NR3A LBD binder, SKN-1 inh, NadD inh, SMARCA2 activ)
CCOc1ccc(OCc2ccc(C(=O)N3CCc4ccccc4C3)o2)cc1	SMARCA2 activ 13 | SMARCA2 act conf inactive | GAL4-VP16 Luc inactive
O=C(/C=C/c1ccco1)N1CCN(c2ncccn2)CC1	SMARCA2 activ 8.8 (no result: esBAF inh) | SMARCA2 act conf inactive | GAL4-VP16 Luc 6.5
O=C(O)c1ccccc1N/N=C\c1ccnc2ccccc12	SMARCA2 activ 8.0 (no result: Vif imaging, esBAF inh) | SMARCA2 act conf inactive | GAL4-VP16 Luc inactive
CC(=O)N1c2ccc(S(=O)(=O)N3CCC(C(=O)NCc4ccc(C)cc4)CC3)cc2CC1C (centres undefined)	SMARCA2 activ 11 | SMARCA2 act conf inactive | GAL4-VP16 Luc inactive
